Test results as given in PubChem BioAssay AID1159580 (chemical genetic matrix, 2015).
Out of some 5,500 compounds screened, about 2,000 (36%) were called active. Inconclusive results (about 18%) are left out. Rule as the data show it: active = normalized growth mostly below about 0.91 (no sharp cut-off); inconclusive = no clear call, values can overlap the other calls; inactive = mostly above about 0.92. Some of the results follow.

Test: chemical genetic growth profiling, strain panel (AID 1159580);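 also: tested at 20 µM; growth read once vehicle control cultures reached saturation at 30 °C; 1 = growth at the plate median or of vehicle wells; lower values mean less growth of the strain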
Conditions: growth OD

Measured: normalized growth

CSc1nc(N)nc(C(C)(C)C)n1
inactive: S. cerevisiae deletion strains, locus YAL013W, strain DEP1, stronger effect = lower value 1.01 | S. cerevisiae deletion strains, locus YBR229C, strain ROT2, stronger effect = lower value 1 | S. cerevisiae deletion strains, locus YCL061C, strain MRC1, stronger effect = lower value 0.993 | S. cerevisiae deletion strains, locus YDL101C, strain DUN1, stronger effect = lower value 0.976 | S. cerevisiae deletion strains, locus YDL134C, strain PPH21, stronger effect = lower value 1.01 | S. cerevisiae deletion strains, locus YDR150W, strain NUM1, stronger effect = lower value 0.978 | S. cerevisiae deletion strains, locus YEL061C, strain CIN8, stronger effect = lower value 1.02 | S. cerevisiae deletion strains, locus YGR078C, strain PAC10, stronger effect = lower value 1.01 | S. cerevisiae deletion strains, locus YHR030C, strain SLT2, stronger effect = lower value 0.974 | S. cerevisiae deletion strains, locus YHR087W, strain rtc3, stronger effect = lower value 1 | S. cerevisiae deletion strains, locus YJL187C, strain SWE1, stronger effect = lower value 1.02 | S. cerevisiae deletion strains, locus YJR043C, strain POL32, stronger effect = lower value 1.01 | S. cerevisiae deletion strains, locus YJR075W, strain HOC1, stronger effect = lower value 0.978 | S. cerevisiae deletion strains, locus YLR039C, strain RIC1, stronger effect = lower value 1.01 | S. cerevisiae deletion strains, locus YLR058C, strain SHM2 (second series), stronger effect = lower value 1.02 | S. cerevisiae deletion strains, locus YLR085C, strain ARP6, stronger effect = lower value 1.03 | S. cerevisiae deletion strains, locus YLR262C, strain YPT6, stronger effect = lower value 1.01 | S. cerevisiae deletion strains, locus YML094W, strain GIM5, stronger effect = lower value 0.981 | S. cerevisiae deletion strains, locus YMR219W, strain ESC1, stronger effect = lower value 1.02 | S. cerevisiae deletion strains, locus YMR263W, strain SAP30, stronger effect = lower value 0.991 | S. cerevisiae deletion strains, locus YNL128W, strain TEP1, stronger effect = lower value 1.02 | S. cerevisiae deletion strains, locus YNL153C, strain GIM3, stronger effect = lower value 0.982 | S. cerevisiae deletion strains, locus YNL298W, strain CLA4 (second series), stronger effect = lower value 1.03 | S. cerevisiae deletion strains, locus YNL322C, strain KRE1, stronger effect = lower value 1 | S. cerevisiae deletion strains, locus YNR030W, strain Alg12, stronger effect = lower value 1 | S. cerevisiae deletion strains, locus YOL006C, strain TOP1, stronger effect = lower value 0.968 | S. cerevisiae deletion strains, locus YPL055C, strain LGE1, stronger effect = lower value 0.989 | S. cerevisiae deletion strains, locus YPL241C, strain CIN2, stronger effect = lower value 1.11 | S. cerevisiae deletion strains, locus YPR135W, strain CTF4, stronger effect = lower value 0.951 | S. cerevisiae strains, strain wild type, stronger effect = lower value 1.02
